Laboratory results reported in PubChem BioAssay AID1918969 (ICCB-Longwood Screening Facility, Harvard Medical School, 2023).
Among all 190,000 compounds or so, about 280 (0.15%) were called active. No stated cut-off is given here; in the data, active means inhibition above about 27% (passing the limit was not always enough); inactive means the rest. Only a selection was taken, and actives are over-represented in it overall.

What follows are molecules tested on HCMV UL50-UL53 nuclear egress complex (human cytomegalovirus) (assay: HCMV nuclear egress complex disruptors – biochemical, HTRF (AID 1918969)). Conditions: HTRF UL50-UL53 interaction, normalized percent inhibition; hits give high values; concentration not given here.

Row | SMILES | inhibition
1 | O=C1CC(c2ccc(S(=O)(=O)N3CCCc4ccccc43)cc2)CN1 (centres undefined) | -28.3% (inactive)
2 | COc1cc(C=C2C(=O)NC(=O)NC2=O)ccc1OCCOc1ccc([N+](=O)[O-])cc1 | 1.5% (inactive)
3 | Nc1nc(N)nc(SCC(=O)N2CCCC2)n1 | -9.6% (inactive)
4 | Cc1ccc(-n2ccnc(NCCc3ccccc3)c2=O)cc1 | -0.4% (inactive)
5 | CC(C)Nc1nc(-c2ccccc2O)nc2ccccc12 | 54.6% (active)
6 | Cc1ccc(N2C(=O)/C(=C/c3ccc(OCC(=O)O)c(Br)c3)C(=O)NC2=S)cc1 | -28.5% (inactive)
7 | O=S(=O)(Nc1ccc(-c2ccc(N3CCCCC3)nn2)cc1)c1ccc(F)cc1F | -38.3% (inactive)
8 | O=C(NC1CCCCCCC1)c1cccs1 | -0.7% (inactive)
9 | CCCc1oc2cc(O)ccc2c(=O)c1Oc1ccc(F)cc1 | 3.5% (inactive)
10 | O=C(NCN1CCN(CNC(=O)c2ccccc2)CC1)c1ccccc1 | -42.2% (inactive)
11 | O=C(NCc1cc2ccccc2s1)c1ccc(N2CCOCC2)nc1 | -4.6% (inactive)
12 | NC(=O)c1ccc2c3c(cccc13)CC2 | -30.8% (inactive)
13 | Nc1c(C(=O)N2CCc3ccccc3C2)sc(=S)n1-c1ccccc1 | 3.7% (inactive)
14 | CCOC(=O)C1C(=O)CC(=O)C(C(=O)OCC)C1c1ccccc1 (centres undefined) | -6.9% (inactive)
15 | COc1ccc(F)cc1-c1cc(N2CCN(S(=O)(=O)c3ccc(F)c(Cl)c3)CC2)ncn1 | -27.5% (inactive)
16 | Cc1ccc(C2/C(=C(\O)c3ccccc3)C(=O)C(=O)N2CCN2CCOCC2)cc1 (centres undefined) | 0.4% (inactive)
17 | COc1cccc(NC(=O)c2c(-c3cccnc3)noc2C)c1 | -15.4% (inactive)
18 | O=C(NC1CCCC1)c1cc(-c2ccccc2)on1 | -1.9% (inactive)
19 | CCN(C(=O)CSc1nnc(CN(c2ccc(F)cc2)S(C)(=O)=O)n1C)c1ccccc1 | -23.6% (inactive)
20 | Cc1ccc(S(=O)(=O)N/N=C2/CSCC2NC(=O)c2ccccc2)cc1 (centres undefined) | -22.7% (inactive)

Row | SMILES | inhibition
21 | CC(C)N(C(=O)CNc1cc(Cl)ccc1Cl)c1ccccc1 | -6.5% (inactive)
22 | CC(C)(Oc1ccc(Cl)cc1)C(=O)OCCN1CCCC1=O | 16.4% (inactive)
23 | NCC(c1ccccc1)N1CCCC1 (centres undefined) | -3.2% (inactive)
24 | COc1ccccc1CNC(=O)C1CCN(c2ncnc3c2sc2nc(C)cc(-c4ccccc4)c23)CC1 | -7.4% (inactive)
25 | C=CCn1c(=O)c(C(=O)NCc2ccc3c(c2)OCO3)c(O)c2ccccc21 | -23.4% (inactive)
26 | COC(=O)c1ccc(C)c(NS(=O)(=O)c2ccc3c(c2)c(=O)sn3C)c1 | -31.7% (inactive)
27 | Clc1cccc(-c2cc(-c3nc(-c4ccccc4)no3)[nH]n2)c1 | -20.2% (inactive)
28 | CCOC(=O)/C(C#N)=C/Nc1ccccc1 | -4.4% (inactive)
29 | Cn1c(CCc2ccc(NC(=O)CN3C(=O)COc4ccccc43)cc2)nc2ccccc21 | -5.5% (inactive)
30 | N#Cc1cccc(NC(=O)CSc2ncccn2)c1 | 14.4% (inactive)
31 | Cc1ccc(C(CNC(=O)Nc2ccccc2)N2CCN(C)CC2)cc1 (centres undefined) | -33.4% (inactive)
32 | Nc1nc(Nc2ccccc2)sc1C(=O)c1ccc(Br)cc1 | -4.3% (inactive)
33 | CCc1nc(-c2cc(S(=O)(=O)N3CCC(C(=O)Nc4cccc(OC)c4)CC3)c(C)s2)no1 | -7.1% (inactive)
34 | N#CC(C#N)=C1SCN(c2cccc(Cl)c2)CS1 | -5% (inactive)
35 | N#CCCn1cc(C=NCc2ccccc2)c(-c2cc3ccccc3o2)n1 | -30.5% (inactive)
36 | O=C(CN1CCN(S(=O)(=O)c2ccc3[nH]c(=O)[nH]c3c2)CC1)N1CCCCCC1 | -26.1% (inactive)
37 | CCOC(C)=C(C#N)C#N | 5.1% (inactive)
38 | C/C(=N\O)C(C)(C)Nc1ccccc1 | 24.2% (inactive)
39 | Cc1ccc(NC(=O)Cn2cnc3ccc(S(=O)(=O)N4CCC(C)CC4)cc3c2=O)cc1F | -4.6% (inactive)
40 | CCOC(=O)c1c(C)oc2nc(COc3ncnc4c3cnn4-c3ccccc3)nc(N)c12 | -27.9% (inactive)

Row | SMILES | inhibition
41 | Cc1ccc2nsnc2c1S(=O)(=O)NCCc1c(C)[nH]c2ccccc12 | -75.9% (inactive)
42 | Cn1nccc1-c1nc(-c2cccc(NC(=O)Nc3ccccc3)c2)no1 | -30% (inactive)
43 | CN(C(=O)CSc1nc(-c2ccccc2)cc(-c2ccco2)c1C#N)c1ccccc1 | -15.3% (inactive)
44 | COCC(=O)Nc1nc2nc(-c3ccccc3)cc(=O)n2[nH]1 | -6.9% (inactive)
45 | Cc1c(C(F)(F)F)nc(-c2ccc(CN(C)C)cc2)[nH]c1=O | -18.3% (inactive)
46 | C#CCN1C(=O)C(c2c(-c3ccc(Cl)cc3)[nH]c3c2c(=O)n(C)c(=O)n3C)c2ccccc21 (centres undefined) | -14.2% (inactive)
47 | Cn1c(=O)n(C)c2cc(N3CCOCC3)c(NS(=O)(=O)c3ccc4c(c3)CCCC4)cc21 | -20% (inactive)
48 | CC(C)CN(CC(C)C)C(=O)CCN1C(=O)c2ccccc2C1=O | -21.3% (inactive)
49 | CCOC(=O)c1c(C)n(-c2ccc(Cl)cc2)c2ccc(Oc3nccc(Nc4ccccc4)c3C#N)cc12 | -12.5% (inactive)
50 | N#CCSc1nnc(-c2ccccc2)c2ccccc12 | -26.2% (inactive)
51 | O=C1CN(S(=O)(=O)c2ccc(-c3ccc(=O)[nH]n3)s2)c2ccccc2N1 | -43.4% (inactive)
52 | O=C(NC1CCCC1)c1ccc(N2CCOc3ccccc32)s1 | 42.2% (active)
53 | O=C(NN1C(=O)/C(=C/c2ccc(-c3ccc([N+](=O)[O-])cc3)o2)SC1=S)c1ccccc1[N+](=O)[O-] | -1.8% (inactive)
54 | CCOc1ccc(CN(C)C(=O)C2=NNC(=O)CC2)cc1 | -31.5% (inactive)
55 | CCCCCCCCCCCCCCCC(=O)O[C@@H]1[C@@H](O)[C@@H](O)C([C@H](NC(=O)[C@@H]2C[C@@H](CCC)CN2C)[C@H](C)Cl)O[C@@H]1SC (some centres undefined) | -4.7% (inactive)
56 | COC(=O)c1cc(S(=O)(=O)N2CCc3ccccc3C2)c[nH]1 | -4.8% (inactive)
57 | O=C(CN1C(=O)c2ccccc2C1=O)Nc1ccc2c(c1)CCC(=O)N2 | -46% (inactive)
58 | CCOC(=O)c1sc2cccc(F)c2c1S(=O)(=O)N1CC=C(c2ccccc2)CC1 | 6.4% (inactive)
59 | CCc1nc(-c2cc(S(=O)(=O)N3CCCC(C(=O)Nc4ccc(C)c(F)c4)C3)c(C)s2)no1 (centres undefined) | -9.2% (inactive)
